Where “and” joins values, the source holds several entries; their conditions need not be identical. Identical values can stand only once. Compounds without any hit were thinned out: in the full panel of roughly 83,000, 20% have a hit.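 Assay: single dose, 48 h. Readout: percent growth (0 = no net growth; negative = cell death). Active: <10.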 Values without a mark were called inactive. Calls of active or inactive are those of the source.
The compounds below were run on HL-60(TB) leukemia (assay: NCI-60 one-dose screen, 48 h (100 = growth as untreated, 0 = no growth, -100 = all killed)). Conditions: 10 µM unless noted.
With `COC(C(=O)[C@@H](O)[C@@H](C)O)[C@@H]1Cc2cc3cc(O[C@H]4C[C@@H](O[C@H]5C[C@@H](O)[C@H](O)C(C)O5)[C@H](O)C(C)O4)cc(O)c3c(O)c2C(=O)[C@H]1O[C@H]1C[C@@H](O[C@H]2C[C@@H](O[C@H]3C[C@@H](OC)[C@H](O)C(C)O3)[C@@H](O)C(C)O2)[C@H](O)C(C)O1` (some centres undefined) the growth was 81.5%.
Work on `CCOC(=O)c1cnc2ccccc2c1Cl` yielded a growth of 122%.
For `C=CCc1cc(OC)c(O)c(OC)c1`, the growth was 109%.
Work on `Nc1ccn([C@@H]2O[C@H](COP(=O)(O)O[C@@H]3C[C@H](n4cc(F)c(=O)[nH]c4=O)O[C@@H]3COP(=O)(O)O[C@@H]3C[C@H](n4cc(F)c(=O)[nH]c4=O)O[C@@H]3COP(=O)(O)O[C@@H]3C[C@H](n4cc(F)c(=O)[nH]c4=O)O[C@@H]3COP(=O)(O)O[C@@H]3C[C@H](n4cc(F)c(=O)[nH]c4=O)O[C@@H]3COP(=O)(O)O[C@@H]3C[C@H](n4cc(F)c(=O)[nH]c4=O)O[C@@H]3COP(=O)(O)O[C@@H]3C[C@H](n4cc(F)c(=O)[nH]c4=O)O[C@@H]3COP(=O)(O)O[C@@H]3C[C@H](n4cc(F)c(=O)[nH]c4=O)O[C@@H]3COP(=O)(O)O[C@@H]3C[C@H](n4cc(F)c(=O)[nH]c4=O)O[C@@H]3COP(=O)(O)O[C@@H]3C[C@H](n4cc(F)c(=O)[nH]c4=O)O[C@@H]3COP(=O)(O)O[C@@H]3C[C@H](n4cc(F)c(=O)[nH]c4=O)O[C@@H]3COP(=O)(O)OCCOCCOCCOCCOCCOCCO)[C@H](O)C2O)c(=O)n1` (some centres undefined) yielded a growth of 38.3%.
In the case of `Cc1c(C)c(N2C(=O)C=CC2=O)c(C)c(C)c1N1C(=O)C=CC1=O`, the growth is reported as 57.5%.
`COc1ccc(-c2nsc3c2NC(=O)CC3c2cccc(Cl)c2)cc1` (centres undefined) was tested, and the growth was -19.2% (active).
Compound `O=C1/C(=C\c2cn(C(=O)c3ccc(Cl)cc3)c3ccccc23)c2ccccc2N1c1c(Cl)cccc1Cl` has a growth of 103%.
With `C[C@]12CCC(=O)C[C@H]1CC[C@@H]1[C@@H]2CC[C@@]2(C)[C@H]1CC[C@]2(O)C(=O)CO` the growth was 126%.
With `O=C(Nc1ccccc1)Nc1cccc(-n2cc(-c3ccncc3)c(-c3ccc(O)c(Cl)c3)n2)c1` the growth was 37.5%.
Work on `Cc1cc(CCNC=O)c(C)c2c1sc1ccccc12` yielded a growth of 91.9%.
`COc1cccc(Nc2nc(NCCO)c3ccccc3n2)c1` gave a growth of 61.4%.
For `O=C1OCC2=C1C(c1cccc(Cl)c1)c1cc3c(cc1N2CCO)OCCO3` (centres undefined), the growth was -20% (active).
In the case of `O=C(O)CCCN1C(=O)/C(=C/C(Cl)=C/c2ccccc2)SC1=S`, the growth is reported as 7.56% (active).
For `O=C1N[C@H]2[C@H](CS[C@H]2CCCCC(=O)N(CCP(c2ccccc2)c2ccccc2)CCP(c2ccccc2)c2ccccc2)N1`, the growth was 72.8%.
Compound `CNC(=O)NCC1OC(n2cnc3c(NC(=O)Nc4ccccc4)ncnc32)C(O[Si](C)(C)C(C)(C)C)C1O[Si](C)(C)C(C)(C)C` (centres undefined) has a growth of 23.5%.
Work on `Cc1nc(NC(=O)NC2CCCCC2)sc1C(=O)NN` yielded a growth of 172%.
In the case of `CCOC(=O)/C=C/c1ccc(C(=O)OCC)[nH]1`, the growth is reported as 51.2%.
In the case of `c1cc2ccc1CNCCN1CCNCc3ccc(cc3)Oc3ccc(cc3)CNCCN(CCNCc3ccc(cc3)O2)CCNCc2ccc(cc2)Oc2ccc(cc2)CNCC1`, the growth is reported as -57.4% (active).
In the case of `c1ccc2c(c1)Oc1cccnc1-n1nccc1-2`, the growth is reported as 101%.
With `O=C(/C=C/c1ccco1)Nc1ncc(Cc2cccc(C(F)(F)F)c2)s1` the growth was -53.6% (active).
`O=C(CSc1nc2ccc([N+](=O)[O-])cc2[nH]1)Nc1cccc(C(F)(F)F)c1` was tested, and the growth was 0.11% (active).
`NS(=O)(=O)c1ccc(CCN2C(=O)C=CC2=O)cc1` showed a growth of 99.6%.
For `N=C(N)c1ccc(-c2ccc(-c3ccco3)o2)cc1`, the growth was 16.6%.
In the case of `OC1CC2c3ccccc3C1c1ccccc12` (centres undefined), the growth is reported as 109%.
Work on `Cc1cc2c(O)c(-c3cccc(Cl)c3)c3sc(=O)oc3c2cc1C` yielded a growth of 23.2%.
For `Cc1ccccc1N=C(c1ccccc1)C1C(=O)c2ccccc2C1=O`, the growth was 78.5%.
For `COc1nc2c(cc1S(=O)(=O)c1ccccc1)CCc1c-2cnn1-c1cccc(Cl)c1`, the growth was 65.2%.
`Cc1ccc(CNc2ccc(Cl)cc2NCc2ccc(C)c(O)c2)cc1O` was tested, and the growth was 8.41% (active).
For `CN(C)c1ccc(/C=C/C(=O)c2ccc(-n3cc(CN4CCN(c5cc6c(cc5F)c(=O)c(C(=O)O)cn6C5CC5)CC4)nn3)cc2)cc1`, the growth was 84.6%.
`Oc1ccc(-c2nnc3c4[nH]ccc4ncn23)cc1` showed a growth of 106%.
Work on `COc1cc2ccccc2cc1C(=O)NC(=S)Nc1ccc(-c2nc3ccccc3[nH]2)cc1` yielded a growth of 106%.
`CCN(CC)CCc1nc(-c2ccccc2)no1` gave a growth of 104%.
With `O=C1C2C3C=CC(O3)C2C(=O)N1Nc1ccccc1` (centres undefined) the growth was 102%.
For `Cc1cc(NS(=O)(=O)c2ccc(N=Nc3cc(N=Nc4ccc(S(=O)(=O)Nc5cc(C)nc(C)n5)cc4)c4c(NC(=O)C(Cl)Cl)cccc4c3OC(=O)C(Cl)Cl)cc2)nc(C)n1` (tested in a mixture with another compound), the growth was 116% and 98.5%.
In the case of `CCOC(=O)c1c(C)[nH]c(C)c1C=O`, the growth is reported as 71.4%.
In the case of `CC(=O)C1CCC2C3CC=C4CC(SC(=N)N)CCC4(C)C3CCC12C` (centres undefined), the growth is reported as -17.6% (active).
With `COc1ccc(/C=C/C(=C/c2c(O)[nH]c3cc(Br)ccc23)N=O)cc1` the growth was 119%.
For `O=C(/C=C/c1ccc(Cl)cc1)c1ccc(Br)cc1`, the growth was 81.4%.
Work on `CC(C)(C#N)c1cc(F)cc(C(=O)Nc2cc(Nc3ncccc3-c3ncnc4nc[nH]c34)ccc2F)c1` yielded a growth of 13.9%.
